Experimental data: PubChem BioAssay (Tox21)
Where “and” joins values, the source holds several entries; their conditions need not be identical. Equal entries are not always repeated. Inconclusive results are not listed. Unmarked numbers belong to inactive results. Calls of active or inactive are those of the source. Calls come from the whole dose curve; as a rule, active = well fitted cell-killing curve with a large enough effect in the repeat runs; inconclusive = weak or mixed curves, or effect the other way; inactive = flat fitted curve, though single readings scatter.

Experiment: qHTS RealTime-Glo MT Cell Viability Assay in HEK293 cells - 32 hour (AID 1224868); note: nearly all actives have a fitted effect of over 50% in size; for activity change, negative = cytotoxic: top concentration of the series differs between compounds
Settings: RealTime-Glo luminescence; series mostly up to 76.8 µM; activity change, negative = cytotoxic: at the top concentration
Text: National Center for Advancing Translational Sciences [NCATS]
NIH Chemical Genomics Center [NCGC]
U.S. Environmental Protection Agency [EPA]
National Institutes of Environmental Health Sciences [NIEHS]
National Toxicology Program [NTP]
U.S. Food and Drug Administration [FDA]
Measure of cell viability is critical in the cell-base assay. Analysis of cell viability is necessary for the characterization of cell responses to cytotoxic drugs and environmental stress. A RealTime-Glo MT Cell Viability Assay to monitor cell viability in real time of continues cell culture during 40 hours of compound treatment was used to screen Tox21 10K library compounds in Hek293 cells. The RealTime-Glo MT Cell Viability Assay is a nonlytic, homogeneous, bioluminescent method to measure cell viability in real time using a simple, plate-based method. The assay involves adding NanoLuc luciferase and a cell-permeant prosubstrate to cells in culture. Viable cells reduce the proprietary prosubstrate to generate a substrate for NanoLuc luciferase. This substrate diffuses from cells into the surrounding culture medium, where it is rapidly used by the NanoLuc Enzyme to produce a luminescent signal. The signal correlates with the number of viable cells, making the assay well suited for cytotoxicity studies.
Tox21 Assay Protocol Summary:
The mixture of Hek293 cell suspension and reagents were dispensed at 600cells/6 ul/well in 1536-well tissue culture treated black solid bottom plates using a Multidrop dispenser. After the assay plates were incubated at a 37 C/5% CO2 incubator for 5 hours, 23 nL of compounds dissolved in DMSO, positive and negative controls was transferred to the assay plate by a pintool work station. The plates were incubated at 37 C for 40 hours. The luminescence intensity were measured at 0h, 8h, 16h, 24h, 32h and 40h time points using ViewLux plate reader during compound treatment.
% is set by controls: 0 for no effect and ±100 for the full control effect; potency is the fitted concentration of half-maximal effect.

Compound	activity change, negative = cytotoxic	Potency
CC(C)=CCCC(C)CCOC(=O)C(C)C (stereo not given)	11%	–
CCOC(=O)N1CCC(=C2c3ccc(Cl)cc3CCc3cccnc32)CC1	–	15.5 µM (active) and 16.9 µM (active)
C/C=C/c1ccc(OC)c(OC)c1	-18%	–
CCN(CC)c1cccc(C)c1	-5.7%	–
Cc1c(-c2ccc(O)cc2)n(Cc2ccc(OCCN3CCCCCC3)cc2)c2ccc(O)cc12	–	3.01 µM (active)
Clc1nc2ccccc2s1	-6.56%	–
CCCCCCCC/C=C/CCCOC(C)=O	2.21%	–
CN(C)CCCN1c2ccccc2Sc2ccc(C(F)(F)F)cc21	–	21.3 µM (active)
Cc1cccc(C)c1NC(=O)CN1CCN(CCCC(c2ccc(F)cc2)c2ccc(F)cc2)CC1	–	9.52 µM (active)
CC(C)=CC1CC(C)CCO1 (stereo not given)	2.83%	–
CSc1ccc2c(c1)N(CCC1CCCCN1C)c1ccccc1S2 (stereo not given)	–	15.4 µM (active)
C[Si](C)O[Si](C)C	-9.46%	–
COC(=O)[C@]1(C)CCC[C@@]2(C)[C@H]1CC=C1C=C(C(C)C)CC[C@@H]12	-4.79%	–
OCCCCl	8.64%	–
CCCCCCOc1ccc(O)cc1	–	0.0692 µM (active)
CC(=O)C=O	1.02%	–
CC1(C)C(=O)N(CO)C(=O)N1CO	6.83%	–
C(=C/c1ccccc1)/c1ccccc1	-13.2%	–
O=C1C=CC(=O)N1c1ccccc1	–	11 µM (active)
c1cc(OCC2CO2)cc(OCC2CO2)c1 (stereo not given)	–	17.2 µM (active)

Compound	activity change, negative = cytotoxic	Potency
OCCN1CN(CCO)CN(CCO)C1	-20.4%	–
CC(C)(C)c1cc(/C=C2\SC(=N)NC2=O)cc(C(C)(C)C)c1O	–	49 µM (active)
N[C@@H](CSSC[C@H](N)C(=O)O)C(=O)O	5.6% [at 0.29 µM]	–
Cc1cc(Nc2ccc(O)cc2)ccc1N	–	19.4 µM (active)
C[C@@]12C(=O)OC(=O)[C@]1(C)C1CCC2O1	–	6.01 µM (active)
C=CC(=O)OCC(O)COc1ccccc1 (stereo not given)	8.13%	–
CN1CN(C)CN(C)C1	-13.8%	–
CCCCCCCCCCc1ccccc1	-1.83%	–
Cc1oc(-c2ccccc2)nc1CCOc1ccc(C[C@H](Nc2ccccc2C(=O)c2ccccc2)C(=O)O)cc1	-0.33%	–
CCCCC(CC)COC(=O)c1ccc(O)cc1 (stereo not given)	–	54.7 µM (active)
C=CC(=O)OCCOCC(CC)(COCCOC(=O)C=C)COCCOC(=O)C=C	–	16.1 µM (active)
Brc1ccccc1-c1ccccc1	-1.83%	–
ClC/C=C\CCl	-37.3%	–
CCO[Si](C)(C)OCC	-0.925%	–
C[C@H]1O[C@@H](O[C@H]2[C@@H](O)C[C@H](O[C@H]3[C@@H](O)C[C@H](O[C@H]4CC[C@@]5(C)[C@H](CC[C@@H]6[C@@H]5C[C@@H](O)[C@]5(C)[C@@H](C7=CC(=O)OC7)CC[C@]65O)C4)O[C@@H]3C)O[C@@H]2C)C[C@H](O)[C@@H]1O	–	61.7 nM (active) and 54.3 nM (active)
CCN(CC)CCOc1ccc(C(O)(Cc2ccc(Cl)cc2)c2ccc(C)cc2)cc1 (stereo not given)	–	16.9 µM (active)
CCC(C)C(=O)OC (stereo not given)	7.82%	–
CCc1cccc(CC)c1NC(=O)C(=O)O	13.7%	–
COC(=O)CC(C)CCC=C(C)C (stereo not given)	8.14%	–
CCCCCCCCCCCCCCCCCO	6.41% [at 15.8 µM]	–
